Source: PubChem (National Center for Advancing Translational Sciences (NCATS))
VP16 counter: VP16 counterscreen qHTS for inhibitors of ROR gamma transcriptional activity | Drosophila S2 Gal4-VP16 UAS-luciferase, luminescence, 20 h | hit rate 3.5% among 310,000 | Potency, µM (titrated, usually from 53.6 µM), inactives show at the highest dose activity, negative = inhibition, hits mostly inhibitors;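 also: Gal4-VP16 expression switched on by copper sulfate through the metallothionein promoter; potency is read from the fitted curve at half-maximal effect; nearly all actives have a fitted effect of over 50% in size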
IL1B secr inh: qHTS for Inhibitors of Inflammasome Signaling: IL-1-beta AlphaLISA Primary Screen; THP-1 LPS/ATP IL-1B secretion, AlphaLISA, 16 h; active compounds read low; activity change, % at 57.5 µM; hit rate 4.7% among 360,000; AID 743279, 2014; in the data active = activity change below about -50%; inconclusive = mostly about -30% to -49%
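Secreted IL-1B measured by AlphaLISA bead assay after 16 h compound exposure of THP-1 cells; compounds (final up to 57.5 uM) added 1 h before LPS (250 ng/mL) and ATP (1.25 mM) stimulation; lower signal means less secretion.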
RORg inh: qHTS for inhibitors of ROR gamma transcriptional activity; Nuclear receptor ROR-gamma (Mus musculus), P51450; Drosophila S2 Gal4-RORgamma UAS-luciferase reporter, 20 h; Potency, µM (series often up to 53.6 µM), without a hit: top-dose activity change, negative = inhibition, actives largely listed as inhibitors; hit rate 5.4% among 310,000; also: potency is read from the fitted curve at half-maximal effect; nearly all actives have a fitted effect of over 60% in size
Target sequence (P51450 whole entry, looked up, the tested form may be a part): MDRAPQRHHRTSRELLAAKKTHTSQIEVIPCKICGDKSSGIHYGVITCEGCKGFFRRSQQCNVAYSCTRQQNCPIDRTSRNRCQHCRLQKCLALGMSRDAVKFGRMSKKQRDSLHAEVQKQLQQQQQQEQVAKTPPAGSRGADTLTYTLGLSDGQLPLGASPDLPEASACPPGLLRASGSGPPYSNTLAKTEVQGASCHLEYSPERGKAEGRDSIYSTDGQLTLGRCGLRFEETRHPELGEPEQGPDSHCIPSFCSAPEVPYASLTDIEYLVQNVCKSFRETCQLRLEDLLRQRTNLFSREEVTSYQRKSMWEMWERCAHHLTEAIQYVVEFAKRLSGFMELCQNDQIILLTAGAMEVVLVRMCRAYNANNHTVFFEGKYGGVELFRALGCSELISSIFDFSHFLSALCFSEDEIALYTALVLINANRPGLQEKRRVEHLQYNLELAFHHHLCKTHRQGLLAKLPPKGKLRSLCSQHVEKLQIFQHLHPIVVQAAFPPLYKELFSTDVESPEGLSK
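A Gal4/UAS one-hybrid system in insect cells: metallothionein-promoter Gal4–ROR gamma fusion plus Photinus luciferase reporter. Copper sulfate 700 uM final, 20 hr ambient incubation, luminescent detection after 10 min with reagent.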
TDP1 cell CPT: qHTS for Inhibitors of human tyrosyl-DNA phosphodiesterase 1 (TDP1): qHTS in cells in presence of CPT; Potency, µM (top dose mostly 46.2 µM), without a hit: top-dose activity change, negative = growth inhibition, actives largely listed as inhibitors; chicken DT40 Tdp1-/-;hTDP1 cells + 20 nM CPT, ATP luminescence, 48 h; AID 686979, 2013; hit rate 12% among 420,000; also: potency is read from the fitted curve at half-maximal effect; nearly all actives have a fitted effect of over 55% in size
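Chicken DT40 Tdp1-/- cells complemented with human TDP1, 400 cells/well, exposed to compounds plus 20 nM camptothecin for at least 48 h at 37 C; viability read as ATP content by CellTiter-Glo luminescence.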
TDP1 cell noCPT: qHTS for Inhibitors of human tyrosyl-DNA phosphodiesterase 1 (TDP1): qHTS in cells in absence of CPT. DT40 Tdp1-/- hTDP1 cells, no CPT, ATP luminescence, 48 h. Potency, µM (top dose mostly 46.2 µM), inactives show at the top dose activity change, negative = growth inhibition, hits mostly inhibitors. hit rate 15% among 420,000; also: potency is read from the fitted curve at half-maximal effect; nearly all actives have a fitted effect of over 55% in size
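Chicken DT40 Tdp1-/- cells stably complemented with human TDP1 were seeded at 400 cells/well with DMSO in place of 20 nM camptothecin. After compound pinning, cells grew at least 48 hr at 37 °C; viability read by CellTiter-Glo luminescence.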
ELG1 repair inh: qHTS screen for small molecules that inhibit ELG1-dependent DNA repair in human embryonic kidney (HEK293T) cells expressing luciferase-tagged ELG1; HEK293T ELG1-luciferase reporter, luminescence, 16 h; DNA damage induced by 5-fluorouridine; Potency, µM (highest dose often 46.1 µM), for the others: top-dose activity change, negative = inhibition, most hits filed as inhibitors; hit rate 2.3% among 330,000; also: potency is read from the fitted curve at half-maximal effect; nearly all actives have a fitted effect of over 55% in size
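Quantitative HTS, concentration-response format. 2,000 cells/well co-treated with 5-fluorouridine and compound, 16 hr in 5% CO2 at 37 °C; ONE-Glo luminescence read after 30 min.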
Active calls of the source: *; u = inconclusive; x = not tested or not shown; [ ] = dose if it differs, or a comment. Only some compounds are listed: those with a hit (about 21% of all), similar ones and a draw of the others. Unless noted, calls follow the shape of the dose curve; as a rule, active = well fitted curve in the direction sought with a large enough effect; inconclusive = small, poorly fitted or top-dose-only effect, or another doubt; inactive = no such curve, though single readings can be large; an effect the other way counts as inactive or inconclusive. % is scaled to controls: 0 for no effect and ±100 for the full control effect.

SMILES	VP16 counter	IL1B secr inh	RORg inh	TDP1 cell CPT	TDP1 cell noCPT	ELG1 repair inh
CCOC(=O)c1c(NC(=O)CSc2nnc(-c3ccco3)o2)sc(C)c1C	1.6%	46.5	17.7%	-28.7%	-20.5%	9.0%
Cn1c(=O)cc(SCC(=O)Nc2cccnc2)c2ccccc21	-4.4%	38.2	14.4%	u	u	u
COc1cc(OC)c(NC(=O)Nc2ccc3c(c2)N(C)C(=O)c2ccccc2S3)cc1Cl	x	x	x	5.8µM*	5.8µM*	x
COCCNC(=O)CSc1cc(=O)n(C)c2cc(Cl)ccc12	-1.8%	12.2	-14.2%	24.1%	3.6%	u
Cn1cc(C(=O)c2ccc(Cl)cc2Cl)cc1C(=O)O	2.2%	-2.8	15.7%	3.0%	-13.0%	1.4%
CC(=O)OC[C@@H]1O[C@H](C/C=N\O[C@@H](C)c2cc(-c3c(C)cc(C)cc3C)no2)C=C[C@@H]1OC(C)=O	1.2%[10 µM]	x	5.2%[10 µM]	x	x	x
CCN1C(c2ccccc2)=C(c2ccccc2)S/C1=C/C=C1\SC(=S)N(C)C1=O	1.0%	-20.7	29.3%	10.3µM*	10.3µM*	10.3µM*
Cc1ccc(S(=O)(=O)N2CCN(c3cc(-c4cccs4)nc4ccccc34)CC2)cc1	x	x	x	-2.1%	-1.5%	x
Cc1cccc(-c2ccc(O)cc2CN2CCN(c3ncc(Cc4ccccc4)cn3)CC2)c1	x	-6.8	x	u	20.6µM*	x
Cn1c(=O)[nH]c(=O)c2c1nc(Sc1ccccc1)n2CCc1ccccc1	7.7%	14.2	16.7%	-18.9%	-23.5%	11.5%
Cc1ccc(SCc2c(C(=O)N/N=C/c3ccoc3)nnn2-c2nonc2N)cc1	15.8µM*	-0.9	7.94µM*	-17.9%	u	-5.3%
O=c1cc(/C=C/c2ccccc2)oc2c1ccc1ccccc12	u	-4.1	-9.8%	u	u	18.4µM*
O=C(c1ccc2c(c1)N(Cc1cccc(Cl)c1)C(=O)c1ccccc1S2(=O)=O)N1CCN(c2ccccn2)CC1	-7.5%	-1.6	-16.3%	u	13µM*	8.4%
CC(C)C[C@H]1CN=C(Nc2ccccc2)N1CCCC1CCCC1	1.3%	-63.3*	-38.0%	14.6µM*	5.17µM*	-4.3%
O=C(c1ccco1)N1CCN(C(=O)N2c3ccccc3Sc3ccccc32)CC1	u	21.3	39.0%	0.231µM*	0.631µM*	u
CCc1ccc(-c2nc(SCC(=O)NCCOC)c(-c3ccc(C)cc3)[nH]2)cc1	x	x	x	-25.4%	u	x
NC(=O)CC(NC(=O)Cc1cccc2ccccc12)c1ccc(NCCc2ccc(F)cc2)c([N+](=O)[O-])c1 (stereo unspecified)	-6.6%	7.1	-20.7%	u	u	-5.2%
CCC1CN(Cc2cn[nH]c2-c2ccc(OC)cc2)Cc2cc(OC)ccc2O1 (stereo unspecified)	x	x	x	-4.2%[9.04 µM]	u	x
O=C(COC(=O)c1cccc(F)c1)Nc1cccc(S(=O)(=O)N2CCCCC2)c1	x	8.5	x	-16.8%	u	x
Cc1ccc(C(=O)N2CCN(Cc3ccc4c(c3)OCO4)CC2)cc1C	-5.1%	u	u	-23.0%	-24.1%	-11.0%
COC(=O)c1cc(NS(=O)(=O)c2cc(Br)cc3c2N(C(C)=O)CC3)cc(C(=O)OC)c1	x	x	x	-18.1%	-19.6%	x
CC(O)CNc1nc2c(c(=O)n(Cc3ccccc3)c(=O)n2C)n1C (stereo unspecified)	0.4%	-1.9	3.1%	10.5%	-13.5%	-13.3%
CCOc1ccc(-c2csc(/C(C#N)=C\c3ccc(O)c([N+](=O)[O-])c3)n2)cc1	u	-6.2	-62.7%	3.66µM*	4.61µM*	13µM*
CCC1CN(Cc2cn[nH]c2-c2ccccc2)Cc2cc(OC)ccc2O1 (stereo unspecified)	x	x	x	-7.4%[9.04 µM]	18.4µM*	x
COc1ccc(/C=N/Nc2ncc(C(F)(F)F)cc2Cl)cc1OC	3.55µM*	-12.3	u	u	u	-13.2%
SMILES	VP16 counter	IL1B secr inh	RORg inh	TDP1 cell CPT	TDP1 cell noCPT	ELG1 repair inh
Cc1ccc(C)c(CN2C(=O)CSc3ccc(C(=O)NCCc4ccc(Cl)cc4)cc32)c1	x	x	x	8.2µM*	u	x
O=C(O)c1ccc(S(=O)(=O)N[C@H](Cc2ccc([N+](=O)[O-])cc2)C(=O)O)cc1	-4.3%	x	4.3%	x	x	x
Cc1cccc(NC(=O)c2ccc(F)c(S(=O)(=O)NCc3ccc4c(c3)OCO4)c2)c1	x	x	x	-10.2%	-20.4%	x
O=C1c2ccccc2S(=O)(=O)c2cc(C(=O)N3CCN(c4ccc(Cl)cn4)CC3)ccc21	x	u	x	2.8%	-11.0%	x
O=C1C2CCCN2C(=S)N1c1cc(Cl)ccc1Cl (stereo unspecified)	x	-65.6*	x	-10.2%	2.2%	9.1%
CCOC(=O)C1(CCOC)CCN(C/C=C/c2ccccc2OC)CC1	x	0.0	x	10.3µM*	10.3µM*	x
CCOC(=O)c1c(NC(=S)Nc2ccccc2)sc(C)c1C	u	0.0	3.55µM*	u	u	u
Cc1cccc(N(C)C(=O)c2cc3cc4ccc(C)cc4nc3o2)c1	-11.5%[0.365 µM]	19.2	7.3%	11.6µM*	18.4µM*	u
Cc1ccc(-n2nc3c(c2NC(=O)/C=C\c2ccc4c(c2)OCO4)CSC3)cc1	-3.9%	-23.2	18.9%	u	18.4µM*	-22.1%
COc1cc(NC(=O)CCn2c(-c3ccccc3)cc(C(C)=O)c2C)cc(OC)c1	x	x	x	u	13µM*	x
O=C(NCc1cccc(Cl)c1)c1ccc(-c2cccnc2)c2ccoc12	x	-14.5	x	u	u	x
O=C(/C=C/c1ccccc1)N1CCCC1CO (stereo unspecified)	-3.9%[10 µM]	x	3.0%[10 µM]	x	x	x
Cc1ccc(NC(=O)Cn2cnc3onc(-c4ccc(F)cc4)c3c2=O)c(Cl)c1	x	x	x	-21.6%	-26.7%	x
COc1cc(OC)cc(C(=O)NC(C(=O)NNC(=O)CN(C)S(=O)(=O)c2ccc(C)cc2)C(C)C)c1 (stereo unspecified)	x	-2.2	x	6.2%	u	x
COC(=O)[C@@]1(C)C[C@@H]1[C@@H](NC(=O)[C@@]1(C)C[C@@H]1[C@@H](NC(=O)[C@@]1(C)C[C@@H]1[C@@H](NC(=O)[C@@]1(C)C[C@@H]1[C@@H](NC(=O)OCc1ccccc1)c1ccccc1)c1ccccc1)c1ccccc1)c1ccccc1	1.8%	x	6.7%	x	x	x
Cc1ccc(C)c(N2CCN(CCCNC(=O)Cn3c(=O)c4cccn4c4cccnc43)CC2)c1	-1.9%	u	2.5%	20.6µM*	u	1.0%
C(=C\c1ccnc2ccccc12)/c1ccc(N2CCNCC2)cc1	x	x	x	u	14.1µM*	x
CC(=O)c1cc(-c2ccc(F)cc2)n(CCC(=O)Nc2nc3c(C)cccc3s2)c1C	x	x	x	u	13µM*	x
